Test results published in PubChem BioAssay AID1159580 (chemical genetic matrix, 2015).
In all, about 5,500 compounds went through this assay and about 2,000 (36%) were called active. Not shown: some 18% with an inconclusive outcome. No stated cut-off is given here; in the data, active means normalized growth mostly below about 0.91 (no sharp cut-off); inconclusive means no clear call, values can overlap the other calls; inactive means mostly above about 0.92. The list shows a part of the results.

Assay: chemical genetic growth profiling, strain panel (AID 1159580);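 further: tested at 20 µM; growth read once vehicle control cultures reached saturation at 30 °C; 1 = growth at the plate median or of vehicle wells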
Conditions: growth OD

Measured: normalized growth

C[N+](C)(C)CCOP(=O)([O-])OP(=O)(O)OC[C@H]1OC(n2ccc(N)nc2=O)[C@H](O)[C@@H]1O (some centres not stated)
inactive: S. cerevisiae deletion strains, locus YJR075W, strain HOC1, stronger effect = lower value 0.975 | S. cerevisiae deletion strains, locus YKL009W, strain mrt4, stronger effect = lower value 1.03 | S. cerevisiae deletion strains, locus YKL068W, stronger effect = lower value 0.991 | S. cerevisiae deletion strains, locus YKL085W, strain MDH1 (second series), stronger effect = lower value 1.02 | S. cerevisiae deletion strains, locus YKL085W, strain MDH1, stronger effect = lower value 1.02 | S. cerevisiae deletion strains, locus YKL160W, strain elf1, stronger effect = lower value 0.984 | S. cerevisiae deletion strains, locus YKL190W, strain CNB1, stronger effect = lower value 0.999 | S. cerevisiae deletion strains, locus YKR001C, strain vps1, stronger effect = lower value 1.01 | S. cerevisiae deletion strains, locus YKR026C, strain gcn3, stronger effect = lower value 0.979 | S. cerevisiae deletion strains, locus YKR091W, strain srl3, stronger effect = lower value 0.982 | S. cerevisiae deletion strains, locus YLL001W, strain dnm1, stronger effect = lower value 0.963 | S. cerevisiae deletion strains, locus YLL026W, stronger effect = lower value 0.985 | S. cerevisiae deletion strains, locus YLL041C, strain sdh2, stronger effect = lower value 0.98 | S. cerevisiae deletion strains, locus YLR027C, strain aat2, stronger effect = lower value 0.987 | S. cerevisiae deletion strains, locus YLR039C, strain RIC1, stronger effect = lower value 1.03 | S. cerevisiae deletion strains, locus YLR058C, strain SHM2, stronger effect = lower value 1 | S. cerevisiae deletion strains, locus YLR102C, strain apc9, stronger effect = lower value 1.01 | S. cerevisiae deletion strains, locus YLR113W, strain HOG1, stronger effect = lower value 0.978 | S. cerevisiae deletion strains, locus YLR221C, strain rsa3, stronger effect = lower value 1.01 | S. cerevisiae deletion strains, locus YLR258W, strain gsy2, stronger effect = lower value 0.999 | S. cerevisiae deletion strains, locus YLR262C, strain YPT6 (second series), stronger effect = lower value 0.98 | S. cerevisiae deletion strains, locus YLR262C, strain YPT6, stronger effect = lower value 0.993 | S. cerevisiae deletion strains, locus YLR268W, strain sec22, stronger effect = lower value 0.974 | S. cerevisiae deletion strains, locus YLR320W, strain mms22, stronger effect = lower value 1.01 | S. cerevisiae deletion strains, locus YLR330W, strain CHS5, stronger effect = lower value 1 | S. cerevisiae deletion strains, locus YLR342W, strain FKS1 (second series), stronger effect = lower value 1.05 | S. cerevisiae deletion strains, locus YLR342W, strain FKS1, stronger effect = lower value 0.974 | S. cerevisiae deletion strains, locus YLR357W, strain rsc2, stronger effect = lower value 0.994 | S. cerevisiae deletion strains, locus YLR370C, strain arc18, stronger effect = lower value 0.981 | S. cerevisiae deletion strains, locus YLR371W, strain rom2, stronger effect = lower value 1.01 | S. cerevisiae deletion strains, locus YLR384C, strain iki3, stronger effect = lower value 0.981 | S. cerevisiae deletion strains, locus YLR418C, strain cdc73, stronger effect = lower value 0.963 | S. cerevisiae deletion strains, locus YML016C, strain PPZ1, stronger effect = lower value 1 | S. cerevisiae deletion strains, locus YML032C, strain rad52, stronger effect = lower value 1.02 | S. cerevisiae deletion strains, locus YML120C, strain ndi1, stronger effect = lower value 0.999 | S. cerevisiae deletion strains, locus YML124C, strain tub3, stronger effect = lower value 1.01 | S. cerevisiae deletion strains, locus YMR058W, strain fet3, stronger effect = lower value 0.978 | S. cerevisiae deletion strains, locus YMR078C, strain ctf18, stronger effect = lower value 1 | S. cerevisiae deletion strains, locus YMR125W, strain sto1, stronger effect = lower value 0.994 | S. cerevisiae deletion strains, locus YMR129W, stronger effect = lower value 0.981 | S. cerevisiae deletion strains, locus YMR205C, strain PFK2, stronger effect = lower value 0.99 | S. cerevisiae deletion strains, locus YMR223W, strain ubp8, stronger effect = lower value 1.02 | S. cerevisiae deletion strains, locus YMR231W, strain pep5, stronger effect = lower value 0.989 | S. cerevisiae deletion strains, locus YMR263W, strain SAP30, stronger effect = lower value 0.983 | S. cerevisiae deletion strains, locus YMR307W, strain GAS1, stronger effect = lower value 1.04 | S. cerevisiae deletion strains, locus YNL067W, strain RPL9B, stronger effect = lower value 0.969 | S. cerevisiae deletion strains, locus YNL071W, strain lat1, stronger effect = lower value 0.991 | S. cerevisiae deletion strains, locus YNL128W, strain TEP1, stronger effect = lower value 0.943 | S. cerevisiae deletion strains, locus YNL153C, strain GIM3, stronger effect = lower value 0.985 | S. cerevisiae deletion strains, locus YNL183C, strain NPR1, stronger effect = lower value 0.964 | S. cerevisiae deletion strains, locus YNL209W, strain ssb2, stronger effect = lower value 1 | S. cerevisiae deletion strains, locus YNL233W, strain BNI4, stronger effect = lower value 0.994 | S. cerevisiae deletion strains, locus YNL248C, strain rpa49, stronger effect = lower value 1 | S. cerevisiae deletion strains, locus YNL250W, strain rad50, stronger effect = lower value 1 | S. cerevisiae deletion strains, locus YNL271C, strain bni1, stronger effect = lower value 0.995 | S. cerevisiae deletion strains, locus YNL298W, strain CLA4, stronger effect = lower value 1 | S. cerevisiae deletion strains, locus YNL307C, strain MCK1, stronger effect = lower value 1.02 | S. cerevisiae deletion strains, locus YNL322C, strain KRE1 (second series), stronger effect = lower value 0.975 | S. cerevisiae deletion strains, locus YNL322C, strain KRE1, stronger effect = lower value 0.998 | S. cerevisiae deletion strains, locus YNR049C, strain mso1, stronger effect = lower value 0.972 | S. cerevisiae deletion strains, locus YNR052C, strain pop2, stronger effect = lower value 1.02 | S. cerevisiae deletion strains, locus YOL006C, strain TOP1, stronger effect = lower value 1.04 | S. cerevisiae deletion strains, locus YOL012C, strain htz1 0.746 | S. cerevisiae deletion strains, locus YOL147C, strain pex11, stronger effect = lower value 1 | S. cerevisiae deletion strains, locus YOR001W, strain rrp6, stronger effect = lower value 0.988 | S. cerevisiae deletion strains, locus YOR061W, strain CKA2, stronger effect = lower value 1 | S. cerevisiae deletion strains, locus YOR069W, strain VPS5, stronger effect = lower value 1 | S. cerevisiae deletion strains, locus YOR070C, strain gyp1, stronger effect = lower value 0.998 | S. cerevisiae deletion strains, locus YOR080W, strain dia2, stronger effect = lower value 0.985 | S. cerevisiae deletion strains, locus YOR083W, strain WHI5, stronger effect = lower value 0.989 | S. cerevisiae deletion strains, locus YOR106W, strain vam3, stronger effect = lower value 0.982 | S. cerevisiae deletion strains, locus YOR136W, strain idh2, stronger effect = lower value 1 | S. cerevisiae deletion strains, locus YOR144C, strain elg1, stronger effect = lower value 1 | S. cerevisiae deletion strains, locus YOR184W, strain ser1, stronger effect = lower value 1.03 | S. cerevisiae deletion strains, locus YOR231W, strain MKK1, stronger effect = lower value 1 | S. cerevisiae deletion strains, locus YOR265W, strain rbl2, stronger effect = lower value 0.985 | S. cerevisiae deletion strains, locus YOR270C, strain vph1, stronger effect = lower value 0.98 | S. cerevisiae deletion strains, locus YOR290C, strain snf2, stronger effect = lower value 1.01 | S. cerevisiae deletion strains, locus YOR316C, strain cot1, stronger effect = lower value 1.01 | S. cerevisiae deletion strains, locus YPL051W, strain arl3, stronger effect = lower value 0.999 | S. cerevisiae deletion strains, locus YPL055C, strain LGE1, stronger effect = lower value 0.937 | S. cerevisiae deletion strains, locus YPL078C, strain atp4, stronger effect = lower value 0.976 | S. cerevisiae deletion strains, locus YPL106C, strain sse1, stronger effect = lower value 0.993 | S. cerevisiae deletion strains, locus YPL240C, strain hsp82, stronger effect = lower value 0.993 | S. cerevisiae deletion strains, locus YPL241C, strain CIN2, stronger effect = lower value 0.992 | S. cerevisiae deletion strains, locus YPL256C, strain CLN2, stronger effect = lower value 0.982 | S. cerevisiae deletion strains, locus YPR119W, strain clb2, stronger effect = lower value 0.993 | S. cerevisiae deletion strains, locus YPR141C, strain kar3, stronger effect = lower value 0.993 | S. cerevisiae deletion strains, locus YPR163C, strain tif3, stronger effect = lower value 1.01 | S. cerevisiae deletion strains, locus YPR167C, strain met16, stronger effect = lower value 0.992 | S. cerevisiae deletion strains, strain wtn01, stronger effect = lower value 0.987 | S. cerevisiae strains, strain wild type, stronger effect = lower value 0.972
